Experimental data reported in the supplement of paper PMC3334620.
The full ranking holds about 33,000 sequences; the median of “E-score (-0.5 to 0.5)” is about -0.016, and the highest 2% start at about 0.31. The list comes from a sample in which the highest values are over-represented; it also holds similar and randomly drawn sequences.

The sequences below were run against Cst6 (UniProt P40535) (assay: PBM E-score (8-mer binding enrichment) (E-score (-0.5 to 0.5)); higher = stronger / more preferred TF binding). Settings: protein concentration: 200 nM; construct: GST-DNA-binding domain.
Procedure: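 Universal 'all 10-mer' protein binding microarrays (Agilent AMADID 015681) probed with GST-tagged S. cerevisiae TFs (full-length or DBD) made by in vitro transcription/translation (PURExpress), about 100-200 nM. Bound TF was detected with fluorescent anti-GST. Each ungapped 8-mer (which stands for itself and its reverse complement) is scored by the PBM enrichment score (E-score), a modified Wilcoxon-Mann-Whitney statistic from -0.5 to +0.5, computed with the Universal PBM Analysis Suite. Scale: above 0.35 generally sequence-specific binding.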

Sequence of UniProt P40535 (P40535 whole entry, the tested form may be a part): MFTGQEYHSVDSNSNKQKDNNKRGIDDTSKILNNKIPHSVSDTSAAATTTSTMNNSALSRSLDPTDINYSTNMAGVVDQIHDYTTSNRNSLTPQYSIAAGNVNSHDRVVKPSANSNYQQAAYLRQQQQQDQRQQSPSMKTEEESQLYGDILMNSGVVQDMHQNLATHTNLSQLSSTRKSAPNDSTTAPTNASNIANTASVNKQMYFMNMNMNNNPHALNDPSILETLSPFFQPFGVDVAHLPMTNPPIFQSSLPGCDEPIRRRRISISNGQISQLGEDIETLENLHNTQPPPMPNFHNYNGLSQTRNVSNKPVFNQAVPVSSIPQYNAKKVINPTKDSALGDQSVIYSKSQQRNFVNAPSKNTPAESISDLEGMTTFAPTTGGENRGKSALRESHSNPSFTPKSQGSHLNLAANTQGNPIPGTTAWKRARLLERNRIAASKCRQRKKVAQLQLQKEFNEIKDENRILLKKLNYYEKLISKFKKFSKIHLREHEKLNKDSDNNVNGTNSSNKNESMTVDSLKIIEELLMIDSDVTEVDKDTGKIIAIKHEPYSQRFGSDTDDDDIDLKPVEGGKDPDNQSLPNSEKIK

Sequence | PBM E-score
AGTCACCC | 0.117
CCTAGTAA | -0.194
AGAGGTTC | -0.11
ATGATGAG | 0.232
ACAAGCGT | 0.0465
ATAATATC | 0.219
GTTGATGA | 0.309
AGGCTGCG | -0.225
TAATATCA | 0.319
ATGACGGA | 0.417
ATCGACCA | -0.228
ATGGGTCC | -0.242
GCGGCGCC | 0.376
CGCGCGGC | 0.378
CCAATTGG | -0.0187
CGACAAAA | 0.163
CCAAGGCC | -0.19
ACGAGGAT | -0.0239
AGACATAA | 0.0351
AGGCGCCG | 0.325
CACAGTGG | -0.124
GAGATCGA | 0.0615
CCAAAAAA | 0.279
CGAGCTCA | -0.0803
GATAGTAA | 0.14

Sequence | PBM E-score
TGAAGTCA | 0.372
CTGCTAAG | -0.279
AGGGCATA | 0.0409
GCACAGAA | 0.109
GCGCAATA | -0.079
CCGCCGTA | 0.0871
CTATCATA | 0.14
GCATCGAA | -0.0745
CTACTCCC | -0.156
ACATCATG | 0.409
AAGAACAC | 0.167
ACATTGCA | -0.0281
CGGGCCGA | -0.167
CCAATGAC | 0.314
ACGGCACT | 0.352
CGTACGGA | 0.168
AACTGATT | 0.0959
GCAACCCA | -0.0438
CGCCTCAG | 0.00359
AAGTGACG | 0.45
TGCTGACA | 0.0293
ATAATATA | 0.358
AAGTGACT | 0.024
ACATTTCC | 0.13
AATGACAG | 0.167

Sequence | PBM E-score
CCACGCAA | 0.043
ACAAAAAT | 0.279
AACGGCAA | 0.251
AATTAATA | 0.39
CCTCATAG | 0.0666
GATACGGA | 0.111
AATGACAT | 0.422
ATGGCACG | 0.111
CCTTCGAG | -0.21
CCGGTGAC | 0.335
GGCTCCCC | -0.226
GGGAAGAA | -0.0773
CCTCGTCG | -0.0925
CCGTCCCC | -0.289
GGTTCTAC | -0.204
CTCCGATA | -0.203
ATTCTCGC | -0.17
GCTGGTCC | -0.241
ATTGATTA | 0.308
CATCGTCA | 0.372
ACAATGAT | 0.269
CATACGTA | 0.383
ATGCGTCC | -0.213
AAGGCACT | -0.0255
AATAAGAT | 0.232

Sequence | PBM E-score
GTATTGAC | 0.148
CAGAGGAG | -0.0824
CCAGGGCC | -0.39
CGGTCATC | 0.085
CCGTATAA | 0.225
AAATAAAG | 0.104
CAACAGCC | 0.153
CGATGACG | 0.48
AATACGGT | -0.0647
GTAACGTA | 0.302
CGCTTGAC | -0.0844
ATGTCAAT | 0.26
ATGACAAG | 0.134
AGAAAATG | 0.0622
ACGCGTCA | 0.381
ATGTATGA | 0.336
AGGCGGCA | 0.119
ATCATGAC | 0.446
CCACACTA | 0.149
CCAAAAGA | 0.207
CGTCAAGC | 0.0721
GCTGATAC | -0.0819
TACCGTCA | 0.345
GGTACGAA | 0.0828
GTCATGAC | 0.374

Sequence | PBM E-score
ACTTTAAT | 0.107
ATACGCAA | 0.283
AATTTATC | 0.312
CTTCCCAC | 0.0313
GATCACTA | 0.0963
CATCGTCC | 0.14
GACGATGA | 0.301
GACGTGAA | 0.142
GACGCATC | 0.0635
ACTATATG | 0.0805
ATCAAATG | 0.0892
GTAACCAC | -0.0805
GTATAATA | 0.288
ACGTAAGC | 0.381
AAGTCTGC | -0.226
AGGGCATC | -0.0843
CTAACGTA | 0.281
GCGGCACA | 0.176
GAAATTGA | 0.153
GACTTAAC | -0.167
ATGGCGTG | 0.113
ATGATATA | 0.31
GAAACGCA | 0.172
GTAATGGA | 0.353
AATCGTCC | -0.00977

Sequence | PBM E-score
ACGTCAGG | 0.413
CTTCCTTC | -0.24
CCGAGGCG | 0.0158
CATGTCAG | 0.144
CCTCACTC | 0.0262
CGCGGCGC | 0.372
ACTAGCCC | -0.0733
ACAACCAT | 0.325
ATTGACGC | 0.265
GGGATTTA | 0.00892
GTATATTA | 0.261
GGAGACGA | -0.0641
CTCGCATC | 0.00499
AGTCATAG | 0.0637
CCACGTAA | 0.275
CACTGACA | 0.08
ACGGCAGA | 0.064
ACGGCATC | 0.375
AACATCAT | 0.378
GTCCGAGA | 0.0681
AATTGCCC | -0.055
AGCATGCA | -0.103
GAGTTGGA | -0.0506
AAGCCGTA | 0.173
ACGGCGAG | 0.18

Sequence | PBM E-score
AAATACAC | 0.141
GAATGATA | 0.278
AAATGACT | 0.0956
ACAGGGGA | -0.218
ACGCTCCG | -0.119
ATTATGGC | 0.0901
ACGTAATA | 0.482
ATTACGGA | 0.154
AAGACGCC | -0.00396
GAGGCGAA | 0.0301
ATTACGCA | 0.398
ACGGCGCA | 0.349
ACGCCGCT | 0.233
CGATGTAA | 0.117
GTCTCCCA | -0.244
ATCAATGA | 0.35
ATACGTCG | 0.215
ACAGAGAT | 0.178
CGACGGAA | -0.188
CCTTGACC | -0.19
GAACCAAA | -0.0818
CGACCTCA | 0.0422
AATTACAT | 0.318
ATCATTAA | 0.28
CCAAGATC | -0.12

Sequence | PBM E-score
GCGCCTAC | 0.136
CGAACGAG | -0.108
ACGGCAAG | 0.0822
ACGCCGCA | 0.336
CGGCTGGC | -0.28
GCTATGAC | 0.332
CTAGACTC | -0.329
AAATTTAT | 0.234
CATGCATG | 0.0335
GGAGAATA | 0.103
CCTATGGC | -0.219
AATAATGT | 0.181
TGACAAAA | 0.337
TCGCGGCA | -0.0207
ACGTAAAA | 0.354
AACTTCCA | -0.178
GAAAAGAC | 0.222
CCTCATCG | 0.00595
CAGTGCAA | 0.0823
AATGATTC | 0.225
AGTCATTC | 0.0571
CTTCCAAC | -0.0988
GGGCTCAA | -0.174
CACTGACG | 0.371
TAACGAAA | 0.27

Sequence | PBM E-score
TTACGGAA | 0.178
CAAAGCGA | -0.0448
AAGTGACA | 0.357
ACCGCCGT | 0.209
GTCATTTA | 0.368
CTTCTTCC | -0.212
AAGCGATG | -0.134
GCGTCAGC | 0.15
ATAAGAAA | 0.327
GAGCAGGA | -0.154
GTAGTGAC | 0.332
ATGCCGCG | 0.233
GGAGATCA | -0.0624
ACGGGACA | -0.177
GGGCTCGA | -0.112
ACTCACGA | -0.053
GCAGCAGC | -0.133
CGGATAAG | -0.118
CCGCTCCA | -0.152
GGTGACCA | -0.0455
CACGTTAA | 0.0603
GGACGTAC | -0.065
CTTATGTC | 0.105
ACGACGAG | -0.211
